# The panel holds about 79,000 compounds, 15% with a hit somewhere; the sample as a whole holds those more often. A number with no mark means an inactive call. The source made the active and inactive calls. Cut-off read from the data, not from the text of the source: active = growth inhibition above about 70%; inactive = the rest.
# Legend:
# [1] = NCI Yeast Anticancer Drug Screen. Data for the sgs1 strain (AID 173);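 note: 0% = growth of vehicle-only control cultures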; conditions: S. cerevisiae sgs1 mutant, active compounds read high
# Procedure, shortened: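 Inhibition of yeast growth served as the measure. The mutant strain was treated with each compound, and growth was normalised to cultures receiving vehicle alone.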
# [2] = NCI Yeast Anticancer Drug Screen. Data for the mlh1 rad18 strain (AID 175); conditions: S. cerevisiae mlh1 rad18 strain growth inhibition, active compounds read high
# Procedure, shortened: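 Compound-treated yeast growth, normalised to vehicle controls. Strain bears defined DNA repair mutations.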
# [3] = NCI Yeast Anticancer Drug Screen. Data for the rad18 strain (AID 177); conditions: S. cerevisiae rad18 mutant growth inhibition, active compounds read high
# Procedure, shortened: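 Inhibition values reflect reduced yeast growth compared with vehicle-treated controls, using a strain engineered with a DNA damage repair defect.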
# [4] = NCI Yeast Anticancer Drug Screen. Data for the rad52 strain (AID 147);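 note: 0% = growth of vehicle-treated control cultures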; conditions: S. cerevisiae rad52 mutant growth inhibition, active compounds read high
# Procedure, shortened: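 Genetically altered yeast (DNA damage repair defect) treated with compound; inhibition calculated relative to vehicle.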
# [5] = NCI Yeast Anticancer Drug Screen. Data for the wt1 strain (AID 149);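 note: 0% = growth of vehicle-treated wt1 cultures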; conditions: S. cerevisiae wt1 strain (SPY 50644) growth inhibition, active compounds read high
# Procedure, shortened: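 Measured: growth of wt1 yeast under compound versus vehicle treatment, reported as inhibition.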
# [6] = NCI Yeast Anticancer Drug Screen. Data for the mgt1 strain (AID 153); conditions: S. cerevisiae mgt1 mutant growth inhibition, active compounds read high
# Procedure, shortened: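 Read-out: yeast growth inhibition vs vehicle control. Strain mgt1, drawn from a panel altered in DNA damage repair or cell cycle control.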
# [7] = NCI Yeast Anticancer Drug Screen. Data for the rad50 strain (AID 155);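 note: 0% = growth of vehicle-only cultures of the same strain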; conditions: S. cerevisiae rad50 strain growth inhibition, active compounds read high
# Procedure, shortened: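 Growth of the mutant yeast was measured after compound exposure and referenced to vehicle-treated cultures.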
# [8] = NCI Yeast Anticancer Drug Screen. Data for the mec2-1 strain (AID 157); conditions: S. cerevisiae mec2-1 strain, active compounds read high
# Procedure, shortened: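 Cells of the genetically defined mec2-1 yeast strain are incubated with test compound. Inhibition of growth is calculated against vehicle-treated controls.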
# [9] = NCI Yeast Anticancer Drug Screen. Data for the rad14 strain (AID 159);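 note: 0% = growth of vehicle-treated control cultures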; conditions: S. cerevisiae rad14 strain growth inhibition, active compounds read high
# Procedure, shortened: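 Here, inhibition of yeast growth was measured after compound exposure, using a strain with a genetic defect in DNA damage repair and vehicle-treated cultures as the reference.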
# [10] = NCI Yeast Anticancer Drug Screen. Data for the sgs1 mgt1 strain (AID 161);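 note: 0% = growth of cultures given vehicle only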; conditions: S. cerevisiae sgs1 mgt1 strain, active compounds read high
# Procedure, shortened: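 Mutant yeast exposed to compound; growth scored against vehicle-only wells.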
# [11] = NCI Yeast Anticancer Drug Screen. Data for the CLN2oe strain (AID 163);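 note: 0% = growth of vehicle-only control cultures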; conditions: S. cerevisiae CLN2oe strain, active compounds read high
# Procedure, shortened: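 Strain altered in cell-cycle control, incubated with compound; growth compared to solvent-treated controls.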
# [12] = NCI Yeast Anticancer Drug Screen. Data for the cln2 rad14 strain (AID 165);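 note: 0% = growth equal to vehicle treated cultures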; conditions: S. cerevisiae cln2 rad14 strain, active compounds read high
# Procedure, shortened: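 The screen exposed genetically defined yeast (cln2 rad14) to test compounds and scored growth inhibition relative to vehicle-treated controls.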
# [13] = NCI Yeast Anticancer Drug Screen. Data for the bub3 strain (AID 167); conditions: S. cerevisiae bub3 mutant strain, active compounds read high
# Procedure, shortened: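 Whole-cell yeast assay. The mutant strain was incubated with compounds, and growth inhibition was determined by comparison with vehicle-treated cells.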
# [14] = NCI Yeast Anticancer Drug Screen. Data for the wt2 strain (AID 169);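 note: 0% = growth of vehicle-treated yeast cultures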; conditions: S. cerevisiae wt2 strain growth inhibition, active compounds read high
# Procedure, shortened: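 Steps: yeast strain treated with compound; growth recorded; inhibition calculated relative to cultures given vehicle alone.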
# [15] = NCI Yeast Anticancer Drug Screen. Data for the mlh1 strain (AID 171);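 note: 0% = growth of vehicle-treated control cultures of the same strain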; conditions: S. cerevisiae mlh1 strain growth inhibition, active compounds read high
# Procedure, shortened: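 Yeast screen: mutant strain plus compound, growth scored against vehicle control wells.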
# [16] = at 5.0 µM (retest, dose inferred, filed as 0.5)
# [17] = at 50.0 µM (retest, dose inferred, filed as 5.0)
compound,measurement,setting,value
COC(=O)C(=O)CC(=O)c1cccc(OC)c1,growth inhibition,[1]; at 1.2 µM,-16%
same,growth inhibition,[1]; at 3.7 µM,-6%
same,growth inhibition,[1]; at 11.0 µM,8%
same,growth inhibition,[1]; at 33.0 µM,49%
same,growth inhibition,[1]; at 100.0 µM,82% (active)
same,growth inhibition,[2]; [16],-143%
same,growth inhibition,[2]; [17],-19%
same,growth inhibition,[2]; at 50.0 µM,49.6%
same,growth inhibition,[3]; at 1.2 µM,-6%
same,growth inhibition,[3]; at 3.7 µM,-2%
same,growth inhibition,[3]; at 11.0 µM,-1%
same,growth inhibition,[3]; at 33.0 µM,6%
same,growth inhibition,[3]; at 100.0 µM,19%
CCS(=O)(=O)Nc1ccc(Nc2c3ccccc3nc3ccccc23)c(OC)c1,growth inhibition,[4]; at 1.2 µM,62%
same,growth inhibition,[4]; at 3.7 µM,82% (active)
same,growth inhibition,[4]; at 11.0 µM,88% (active)
same,growth inhibition,[4]; at 33.0 µM,90% (active)
same,growth inhibition,[4]; at 100.0 µM,93% (active)
same,growth inhibition,[5]; at 1.2 µM,-36%
same,growth inhibition,[5]; at 3.7 µM,-42%
same,growth inhibition,[5]; at 11.0 µM,-38%
same,growth inhibition,[5]; at 33.0 µM,-4%
same,growth inhibition,[5]; at 100.0 µM,62%
same,growth inhibition,[6]; at 1.2 µM,-28%
same,growth inhibition,[6]; at 3.7 µM,-35%
same,growth inhibition,[6]; at 11.0 µM,-28%
same,growth inhibition,[6]; at 33.0 µM,3%
same,growth inhibition,[6]; at 100.0 µM,64%
same,growth inhibition,[7]; at 1.2 µM,51%
same,growth inhibition,[7]; at 3.7 µM,79% (active)
same,growth inhibition,[7]; [16],86% (active)
same,growth inhibition,[7]; at 11.0 µM,86% (active)
same,growth inhibition,[7]; at 33.0 µM,91% (active)
same,growth inhibition,[7]; [17],99% (active)
same,growth inhibition,[7]; at 50.0 µM,24.7%
same,growth inhibition,[7]; at 100.0 µM,92% (active)
same,growth inhibition,[8]; at 1.2 µM,-42%
same,growth inhibition,[8]; at 3.7 µM,-32%
same,growth inhibition,[8]; [16],12%
same,growth inhibition,[8]; at 11.0 µM,7%
same,growth inhibition,[8]; at 33.0 µM,69%
same,growth inhibition,[8]; [17],96% (active)
same,growth inhibition,[8]; at 50.0 µM,11.8%
same,growth inhibition,[8]; at 100.0 µM,89% (active)
same,growth inhibition,[9]; at 1.2 µM,-40%
same,growth inhibition,[9]; at 3.7 µM,-36%
same,growth inhibition,[9]; at 11.0 µM,-26%
same,growth inhibition,[9]; at 33.0 µM,5%
same,growth inhibition,[9]; at 100.0 µM,74% (active)
same,growth inhibition,[10]; [16],49%
same,growth inhibition,[10]; [17],98% (active)
same,growth inhibition,[10]; at 50.0 µM,80.8% (active)
same,growth inhibition,[11]; at 1.2 µM,-8%
same,growth inhibition,[11]; at 3.7 µM,-35%
same,growth inhibition,[11]; at 11.0 µM,-2%
same,growth inhibition,[11]; at 33.0 µM,29%
same,growth inhibition,[11]; at 100.0 µM,59%
same,growth inhibition,[12]; [16],43%
same,growth inhibition,[12]; [17],84% (active)
same,growth inhibition,[12]; at 50.0 µM,53.4%
same,growth inhibition,[13]; at 1.2 µM,-50%
same,growth inhibition,[13]; at 3.7 µM,-32%
same,growth inhibition,[13]; [16],42%
same,growth inhibition,[13]; at 11.0 µM,-36%
same,growth inhibition,[13]; at 33.0 µM,3%
same,growth inhibition,[13]; [17],65%
same,growth inhibition,[13]; at 50.0 µM,50.5%
same,growth inhibition,[13]; at 100.0 µM,67%
same,growth inhibition,[14]; at 1.2 µM,-47%
same,growth inhibition,[14]; at 3.7 µM,-47%
same,growth inhibition,[14]; at 11.0 µM,-42%
same,growth inhibition,[14]; at 33.0 µM,-1%
same,growth inhibition,[14]; at 100.0 µM,56%
same,growth inhibition,[15]; at 1.2 µM,-57%
same,growth inhibition,[15]; at 3.7 µM,-33%
same,growth inhibition,[15]; at 11.0 µM,-24%
same,growth inhibition,[15]; at 33.0 µM,17%
same,growth inhibition,[15]; at 100.0 µM,74% (active)
same,growth inhibition,[1]; at 1.2 µM,-14%
same,growth inhibition,[1]; at 3.7 µM,-11%
same,growth inhibition,[1]; at 11.0 µM,-7%
same,growth inhibition,[1]; at 33.0 µM,36%
same,growth inhibition,[1]; at 100.0 µM,76% (active)
same,growth inhibition,[2]; [16],77% (active)
same,growth inhibition,[2]; [17],97% (active)
same,growth inhibition,[2]; at 50.0 µM,36%
same,growth inhibition,[3]; at 1.2 µM,-21%
same,growth inhibition,[3]; at 3.7 µM,-12%
same,growth inhibition,[3]; at 11.0 µM,-18%
same,growth inhibition,[3]; at 33.0 µM,23%
same,growth inhibition,[3]; at 100.0 µM,74% (active)
CN(C)N=Nc1ccc(N(C)C)cc1,growth inhibition,[4]; at 1.2 µM,-1%
same,growth inhibition,[4]; at 3.7 µM,1%
same,growth inhibition,[4]; at 11.0 µM,4%
same,growth inhibition,[4]; at 33.0 µM,16%
same,growth inhibition,[4]; at 100.0 µM,53%
same,growth inhibition,[5]; at 1.2 µM,1%
same,growth inhibition,[5]; at 3.7 µM,-4%
same,growth inhibition,[5]; at 11.0 µM,-3%
same,growth inhibition,[5]; at 33.0 µM,-2%
same,growth inhibition,[5]; at 100.0 µM,5%
same,growth inhibition,[6]; at 1.2 µM,-3%
same,growth inhibition,[6]; at 3.7 µM,-3%
same,growth inhibition,[6]; at 11.0 µM,-1%
same,growth inhibition,[6]; at 33.0 µM,19%
same,growth inhibition,[6]; at 100.0 µM,12%
same,growth inhibition,[7]; at 1.2 µM,1%
same,growth inhibition,[7]; at 3.7 µM,1%
same,growth inhibition,[7]; [16],-7%
same,growth inhibition,[7]; at 11.0 µM,3%
same,growth inhibition,[7]; at 33.0 µM,5%
same,growth inhibition,[7]; [17],27%
same,growth inhibition,[7]; at 50.0 µM,82.5% (active)
same,growth inhibition,[7]; at 100.0 µM,14%
same,growth inhibition,[8]; at 1.2 µM,2%
same,growth inhibition,[8]; at 3.7 µM,3%
same,growth inhibition,[8]; [16],-9%
same,growth inhibition,[8]; at 11.0 µM,3%
same,growth inhibition,[8]; at 33.0 µM,7%
same,growth inhibition,[8]; [17],-9%
same,growth inhibition,[8]; at 50.0 µM,16.4%
same,growth inhibition,[8]; at 100.0 µM,9%
same,growth inhibition,[9]; at 1.2 µM,-1%
same,growth inhibition,[9]; at 3.7 µM,0%
same,growth inhibition,[9]; at 11.0 µM,2%
same,growth inhibition,[9]; at 33.0 µM,3%
same,growth inhibition,[9]; at 100.0 µM,7%
same,growth inhibition,[10]; [16],2%
same,growth inhibition,[10]; [17],51%
same,growth inhibition,[10]; at 50.0 µM,20.9%
same,growth inhibition,[11]; at 1.2 µM,-2%
same,growth inhibition,[11]; at 3.7 µM,-5%
same,growth inhibition,[11]; at 11.0 µM,-2%
same,growth inhibition,[11]; at 33.0 µM,-2%
same,growth inhibition,[11]; at 100.0 µM,-1%
same,growth inhibition,[12]; [16],2%
same,growth inhibition,[12]; [17],8%
same,growth inhibition,[12]; at 50.0 µM,44.1%
same,growth inhibition,[13]; at 1.2 µM,0%
same,growth inhibition,[13]; at 3.7 µM,-3%
same,growth inhibition,[13]; [16],18%
same,growth inhibition,[13]; at 11.0 µM,-7%
same,growth inhibition,[13]; at 33.0 µM,-5%
same,growth inhibition,[13]; [17],33%
same,growth inhibition,[13]; at 50.0 µM,12.3%
same,growth inhibition,[13]; at 100.0 µM,3%
same,growth inhibition,[14]; at 1.2 µM,-1%
same,growth inhibition,[14]; at 3.7 µM,-1%
same,growth inhibition,[14]; at 11.0 µM,0%
same,growth inhibition,[14]; at 33.0 µM,2%
same,growth inhibition,[14]; at 100.0 µM,13%
same,growth inhibition,[15]; at 1.2 µM,-2%
same,growth inhibition,[15]; at 3.7 µM,-3%
same,growth inhibition,[15]; at 11.0 µM,1%
same,growth inhibition,[15]; at 33.0 µM,3%
same,growth inhibition,[15]; at 100.0 µM,10%
same,growth inhibition,[2]; [16],23%
same,growth inhibition,[2]; [17],77% (active)
same,growth inhibition,[2]; at 50.0 µM,70.3% (active)
same,growth inhibition,[3]; at 1.2 µM,1%
same,growth inhibition,[3]; at 3.7 µM,1%
same,growth inhibition,[3]; at 11.0 µM,-15%
same,growth inhibition,[3]; at 33.0 µM,11%
same,growth inhibition,[3]; at 100.0 µM,29%

# — PubChem BioAssay (NCI)
